Growth data for 15 molecules are collected here from PubChem BioAssay (NCI).

What all share (assay): NCI-60 one-dose screen, 48 h (100 = growth as untreated, 0 = no growth, -100 = all killed)
What all share (details): 10 µM unless noted

For experiment [1], the system named is T-47D breast.
Experiment [2] relates to BT-549 breast.
Experiment [3] has as its system MDA-MB-435 melanoma.
The subject of experiment [4] is SW-620 colon.
The subject of experiment [5] is MCF7 breast.
The test system of experiment [6] is HCT-116 colon.
Experiment [7] concerns HCC-2998 colon.
The test system of experiment [8] is KM12 colon.

The panel holds about 83,000 compounds, 20% with a hit somewhere; the sample as a whole holds those more often.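 Values shown are percent growth following 48 h exposure of cells in 96-well plates to a single concentration of compound; below 10 was considered active.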 Unmarked numbers belong to inactive results. Active and inactive are the calls of the source.

On to `COC(=O)C(Cc1ccccc1)NC(=O)c1ccc(NC(=O)c2[nH]c(C)c(Cl)c2Cl)c(OC(C)C)c1` (stereo not given), for which the growth is 36.5% in experiment [1]; 82.1% in experiment [2]; 100% in experiment [3]; 42.4% in experiment [4]; 32.8% in experiment [5]; 0.768% (active) in experiment [6]. Further, the growth in experiment [7] is 80.1%; in experiment [8], 39.8%.
`COc1cccc(/C=C/C(=O)c2cc3c(N)c(C(=O)Nc4cccc5ccccc45)sc3nc2C)c1`: the growth is 32.3% in experiment [1]; 19.3% in experiment [2]; -50.7% (active) in experiment [3]; -1.14% (active) in experiment [4]; 13.4% in experiment [5]; 12.2% in experiment [6]. Further, the growth in experiment [7] was -23.8% (active); in experiment [8], 11%.
For `CC[N+]1(CC)CC[N+]2(CCCC(C)CC2)CC1` (stereo not given), the growth in experiment [1] is 103%; in experiment [2] it was 113%; in experiment [3], 110%; in experiment [4] it was 103%; in experiment [5], 96%; in experiment [6], 104%. Further, the growth was 99.9% in experiment [7] and 104% in experiment [8].
As for `C[C@H](CCCC(=O)NCC#CCN1CCN(C)CC1)[C@H]1CC[C@H]2[C@@H]3CC[C@@H]4CC(=O)CC[C@]4(C)[C@H]3CC[C@]12C`, the growth in experiment [1] was 101%; in experiment [2], 76.8%; in experiment [3], 95.5%; in experiment [4], 98.7%; in experiment [5], 79.7%; in experiment [6], 68.2%. For the same molecule, the results for the growth in experiment [7] and in experiment [8] were 104% and 99.8%, respectively.
With `O=C(Oc1ccc(CCl)cc1)c1ccccc1`, the growth in experiment [1] is -35.1% (active); in experiment [2], -97.9% (active); in experiment [3], -88.7% (active); in experiment [4], -49% (active); in experiment [5], -58.2% (active); in experiment [6], -84.7% (active). For the same molecule, the results for the growth in experiment [7] and in experiment [8] were -75% (active) and -79.1% (active), respectively.
Consider `C/C(=N\O)c1ccc(NC(=O)CSc2nnc(-c3cc(-c4ccc(S(N)(=O)=O)cc4)nc4ccccc34)n2-c2ccccc2)cc1`, for which the growth in experiment [1] is 36.6%; in experiment [2], 67.9%; in experiment [3] it was 69.5%; in experiment [4], 74.7%; in experiment [5], 44.6%; in experiment [6], 53.2%. For the same molecule, the growth is 87.5% in experiment [7] and 65% in experiment [8].
In the case of `CCCCNC(=O)Oc1ccc(/C(=C(/C)Cc2ccc(OC)cc2)c2ccc(OCCN3CCCCC3)cc2)cc1`, the growth in experiment [1] was 37.9%; in experiment [2], 81.9%; in experiment [3] it was 67.8%; in experiment [4], 77.4%; in experiment [5], 26.9%; in experiment [6], 41.8%. In addition, the growth in experiment [7] is 75.5%; in experiment [8], 73.6%.
As for `COc1cc(C(=O)c2c(-c3ccccc3)oc3c(OC)cccc23)cc(OC)c1OC`, the growth in experiment [1] was 58.2%; in experiment [2] it was -5.83% (active); in experiment [3], -28.9% (active); in experiment [4], 20.1%; in experiment [5], 10.1%; in experiment [6] it was -8.11% (active). In addition, the results for the growth in experiment [7] and in experiment [8] were -4.94% (active) and 3.21% (active), respectively.
As for `O=C(Cn1nnc2ccccc21)N/N=C/c1c[nH]c2ccccc12`, the growth in experiment [1] was 37.1%; in experiment [2], 52.4%; in experiment [3], -15.9% (active); in experiment [4], 25.3%; in experiment [5], 22%; in experiment [6], 26.9%. Besides, the figures for the growth in experiment [7] and in experiment [8] were 78.8% and 22.6%, respectively.
In the case of `O=C(Nc1ccccc1O)c1ccc(CNC(=O)c2ccsc2Nc2ccnc(C(F)(F)F)c2)cc1`, the growth in experiment [1] is 25%; in experiment [2] it was 51.7%; in experiment [3] it was 14.9%; in experiment [4] it was 19.1%; in experiment [5] it was 24.5%; in experiment [6], 15.9%. The figures for the growth in experiment [7] and in experiment [8] were 44.5% and 30%, respectively.
As for `Nc1nc(N)c2c(n1)NC(c1cccc(Nc3ccnc4cc(C(F)(F)F)ccc34)c1)CC(c1ccccc1)=N2` (stereo not given), the growth in experiment [1] is 83.4%; in experiment [2], 114%; in experiment [3], -30.4% (active); in experiment [4], 32.4%; in experiment [5], 16.9%; in experiment [6] it was 21%. Also, the growth was 54.2% in experiment [7] and 33.5% in experiment [8].
For `CCn1cc(CNc2ccc(C(=O)Nc3cc4cc(OC)c(OC)cc4c(C)n3)cc2)cn1`, the growth is -3.23% (active) in experiment [1]; 24.6% in experiment [2]; 10.5% in experiment [3]; 75.3% in experiment [4]; 46.6% in experiment [5]; 46.8% in experiment [6]. The growth in experiment [7] was 87.8%; in experiment [8] it was 33.3%.
On to `CC(C)=CCNc1ncnc2c1ncn2C1OC(CO)C(O)C1O` (stereo not given), for which the growth is -57% [1 mM] (active) in experiment [1]; -51.7% [1 mM] (active) in experiment [2]; 23.9% [1 mM] in experiment [3]; -2.16% [1 mM] (active) in experiment [4]; -60.7% [1 mM] (active) in experiment [5]; -13.7% [1 mM] (active) in experiment [6]. Moreover, the figures for the growth in experiment [7] and in experiment [8] were -62.5% [1 mM] (active) and 10.6% [1 mM], respectively.
Consider `O=C1Nc2c(C(=O)O)cccc2/C1=N/c1n[nH]c(=S)s1`, for which the growth in experiment [1] is 68.4%; in experiment [2], 116%; in experiment [3], 88.4%; in experiment [4], 88.1%; in experiment [5], 80.8%; in experiment [6], 96.2%. Also, the figures for the growth in experiment [7] and in experiment [8] were 103% and 75.4%, respectively.
With `CC1(C)CC(=O)c2c(nn(-c3ccc(Br)cc3)c2-c2cn(-c3ccccc3)nc2-c2cccnc2)C1`, the growth in experiment [1] is 70.8%; in experiment [2], 86.9%; in experiment [3] it was 105%; in experiment [4], 91.4%; in experiment [5] it was 75.2%; in experiment [6], 85%. Further, the growth in experiment [7] is 106%; in experiment [8], 97.1%.
